Source: PubChem BioAssay (NCATS)
Values joined by “and” are separate entries in the source; they are usually repeats but may differ in a detail not shown here. Equal entries are not always repeated. Inconclusive results are not listed. Active and inactive are the calls of the source. Unless noted, the call rests on the fitted dose curve; in most records, active means well fitted curve in the direction sought with a large enough effect; inconclusive means small, poorly fitted or top-dose-only effect, or another doubt; inactive means no such curve, though single readings can be large; an effect the other way counts as inactive or inconclusive.

What was measured:
[1] = target: Cellular tumor antigen p53 (Homo sapiens) (UniProt P04637); test: Primary qHTS for small molecule compounds that upregulate eGFP-tagged delta133p53alpha (in N-terminal) cells. (AID 2060322); conditions: NCI-H358 eGFP-delta133p53alpha fluorescence, 24 h; activation: stronger effect = higher value;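 further: cells pre-induced with doxycycline then dosed without doxycycline; series mostly up to about 56 µM; 0% = DMSO vehicle and 100% = reference activator; nearly all actives have a fitted effect of over 75% in size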
Outline: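 NCI-H358 cells pre-induced 24 h with 10 ng/ml doxycycline for eGFP-delta133p53alpha, plated dox-free and exposed 24 h at 37C to titrated compounds. Fixed, Hoechst-stained; gated GFP peak intensity by laser scanning cytometry, normalized to DMSO (0%) and 57.5 uM 5-azacytidine (100%).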

[2] = target: Aldehyde dehydrogenase, mitochondrial (Homo sapiens) (UniProt P05091); test: qHTS for Inhibitors of the Aldehyde Dehydrogenase Family (ALDH2) Confirmatory screens (AID 2061303; active means well fitted inhibition curve with a large enough effect; title and protocol of this record describe different tests; further: on the % scale 0 is the no-effect control and ±100 the full control effect; nearly all actives have a fitted effect of over 45% in size)
[3] = qHTS for Inhibitors of the Aldehyde Dehydrogenase Family (ALDH1A2, ALDH1A3, ALDH2, ALDH3A1) (AID 2061307); further: on the % scale 0 is the no-effect control and ±100 the full control effect; nearly all actives have a fitted effect of over 50% in size
[4] = target: Retinaldehyde dehydrogenase 3 (Homo sapiens) (UniProt P47895); test: qHTS for Inhibitors of the Aldehyde Dehydrogenase Family (ALDH1A3) Confirmatory screens (AID 2061311); further: on the % scale 0 is the no-effect control and ±100 the full control effect; nearly all actives have a fitted effect of over 60% in size
[5] = target: Retinal dehydrogenase 2 (Homo sapiens) (UniProt O94788); test: qHTS for Inhibitors of the Aldehyde Dehydrogenase Family (ALDH1A2) Confirmation screens (AID 2061314); further: nearly all actives have a fitted effect of over 65% in size
[6] = target: Retinaldehyde dehydrogenase 3 (Homo sapiens) (UniProt P47895); test: qHTS for Inhibitors of the Aldehyde Dehydrogenase Family (ALDH1A3) Primary screen (AID 2061315);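 further: plate controls were DMSO vehicle for no effect and reference inhibitor for full effect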
[7] = target: Aldehyde dehydrogenase 1A1 (Homo sapiens) (UniProt P00352); test: qHTS for Inhibitors of the Aldehyde Dehydrogenase Family (ALDH1A1) Confirmatory screens (AID 2061316); further: nearly all actives have a fitted effect of over 65% in size; further: potency means the concentration at half of the fitted maximal effect
[8] = target: Aldehyde dehydrogenase, mitochondrial (Homo sapiens) (UniProt P05091); test: qHTS for Inhibitors of the Aldehyde Dehydrogenase Family (ALDH2) Primary screen (AID 2061308);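 further: plate controls were vehicle for no effect and reference inhibitor for full effect; nearly all actives have a fitted effect of over 55% in size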
[9] = target: Retinaldehyde dehydrogenase 3 (Homo sapiens) (UniProt P47895); test: qHTS for Inhibitors of the Aldehyde Dehydrogenase Family (ALDH1A3) Validation screen (AID 2061312); further: on the % scale 0 is the no-effect control and ±100 the full control effect; nearly all actives have a fitted effect of over 45% in size
[10] = BET inhibitor-based combinations targeting novel dependencies in MECOM-rearranged (r) AML: SET-2 cell line (AID 2202231); conditions: SET-2 AML cells viability, CellTiter-Glo luminescence, 48 h; viability: stronger effect = lower value, series mostly up to about 46 µM;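 further: plate controls were DMSO treated cells for no effect and wells without cells for full effect; nearly all actives have a fitted effect of over 35% in size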
Outline: (§1)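 500 cells/well; 11-pt dose curve; 48 h, standard incubator; CellTiter-Glo luminescence after 15 min RT; DMSO/empty-well normalization; AUC plus Z-AUC (mean-centered within each line).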

[11] = BET inhibitor-based combinations targeting novel dependencies in MECOM-rearranged (r) AML: OCI-AML3 cell line (AID 2202232); conditions: Potency: OCI-AML3 viability;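 further: series mostly up to about 46 µM; plate controls were DMSO vehicle wells for no effect and wells without cells for full effect; nearly all actives have a fitted effect of over 35% in size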
Outline: as §1

[12] = BET inhibitor-based combinations targeting novel dependencies in MECOM-rearranged (r) AML: HNT-34 cell line (AID 2202234);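 further: plate controls were vehicle wells for no effect and cell-free wells for full effect; nearly all actives have a fitted effect of over 35% in size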
Outline: (§2)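 Cells were plated at 500 per well and exposed to each drug across an 11-point dose range for 48 hr at standard incubator conditions. Viability was read by CellTiter-Glo luminescence, and activity was expressed as AUC and per-cell-line Z-transformed AUC.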

[13] = BET inhibitor-based combinations targeting novel dependencies in MECOM-rearranged (r) AML: UCSD-AML1 cell line (AID 2202235);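 further: series mostly up to about 46 µM; plate controls were DMSO vehicle wells for no effect and blank wells for full effect; nearly all actives have a fitted effect of over 40% in size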
Outline: as §2

[14] = BET inhibitor-based combinations targeting novel dependencies in MECOM-rearranged (r) AML: AML-191 cell line (AID 2202236;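 further: plate controls were vehicle wells for no effect and wells without cells for full effect; nearly all actives have a fitted effect of over 35% in size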)
Outline: as §1

Chain of Cellular tumor antigen p53 (Homo sapiens) (P04637 whole entry, looked up): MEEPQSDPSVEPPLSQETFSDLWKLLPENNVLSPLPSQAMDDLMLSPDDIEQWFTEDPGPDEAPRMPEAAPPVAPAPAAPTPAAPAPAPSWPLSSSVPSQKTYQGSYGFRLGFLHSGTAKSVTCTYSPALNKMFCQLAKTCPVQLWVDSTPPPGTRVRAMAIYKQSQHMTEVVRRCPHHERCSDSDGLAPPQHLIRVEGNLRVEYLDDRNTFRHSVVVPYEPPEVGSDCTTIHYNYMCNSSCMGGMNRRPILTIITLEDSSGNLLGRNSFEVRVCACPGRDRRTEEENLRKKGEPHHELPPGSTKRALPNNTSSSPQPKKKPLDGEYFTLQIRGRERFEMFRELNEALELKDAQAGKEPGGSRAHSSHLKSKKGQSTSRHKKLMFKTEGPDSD

COc1ccc(CCO[C@@H]2CCCC[C@H]2N2CC[C@@H](O)C2)cc1OC
inactive: activation [1] -0.477% | Potency [2] | Potency [3] | Potency [4] | Potency [5] | Potency [6] | Potency [7]

CC1=C2CC3C(CCC3(C)O)C(C)(O)CC2OC1=O (centres undefined)
inactive: activation [1] -2.68% | Potency [2] | Potency [8] | Potency [5] | Potency [6] | Potency [7]

OCC(O)C(c1c[nH]c2ccccc12)c1c[nH]c2ccccc12 (centres undefined)
inactive: activation [1] -8.93% | Potency [2] | Potency [8] | Potency [6]

CC1=CC(=O)C(=C(C)C)CC2C(C)(O)CCC12O (centres undefined)
inactive: activation [1] -8.93% | Potency [2] | Potency [8] | Potency [5] | Potency [6] | Potency [7]

OC/C=C/C=C/[C@H]1Cc2cc(O)cc(O)c2O1
inactive: activation [1] 0.893% | Potency [2] | Potency [8] | Potency [5]

Cc1[nH]c(/C=C2\C(=O)Nc3cc(-c4ccccc4)ccc32)c(C)c1CCC(=O)O
inactive: activation [1] -26.3% | Potency [2] | Potency [8] | Potency [9] | Potency [6] | Potency [7]

Cn1cc(Nc2cnccc2C(=O)O)c2cccnc21
inactive: activation [1] 4.33% | Potency [2] | Potency [8] | Potency [4] | Potency [5] | Potency [6]

C=CC(=O)N1CCN(C(=O)CNc2cc(-c3ccccc3Cl)c(Cl)cc2OC)CC1
inactive: activation [1] 8.59% | Potency [2] | Potency [8] | Potency [4] | Potency [9] | Potency [6] | Potency [7]

O=C(O)c1cn(C2CC2)c2cc(N3C[C@@H]4C[C@H]3CN4)c(F)cc2c1=O
inactive: activation [1] 11.7% | Potency [2] | Potency [8] | Potency [4] | Potency [5] | Potency [6]
active: Potency [7] 31.8 µM

Cc1ccc(CN2CCNCC2)cc1NC(=O)CNc1ccc(F)c(F)c1
inactive: activation [1] -12.8% and -5.25% | Potency [2] | Potency [8] | Potency [4] | Potency [6] | viability [10] 115% | Potency [11] | Potency [12] | Potency [13] | Potency [14]
active: Potency [7] 12.7 µM
